# Experimental data as given in PubChem BioAssay AID894 (National Center for Advancing Translational Sciences (NCATS), 2007).
# Hit rate of the full screen: of about 150,000 compounds, about 6,500 (4.3%) were called active. Inconclusive results (about 12%) are left out. Shown is part of a subset that was picked to be rich in actives. Unmarked numbers belong to inactive results. The call rests on the fitted dose curve; in most records, active means well fitted inhibition curve with a large enough effect (not every such curve was filed as active); inconclusive means small, poorly fitted or top-dose-only effect, or another doubt; inactive means no such curve, though single readings can be large or run the other way.
# Target: 15-hydroxyprostaglandin dehydrogenase [NAD(+)] (Homo sapiens) (UniProt P15428)
# Assay: qHTS Assay for Inhibitors of HPGD (15-Hydroxyprostaglandin Dehydrogenase)
# Conditions: purified HPGD, NADH fluorescence kinetic, PGE2 substrate; activity change, negative = inhibition: active compounds read low
# Method in brief: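 20 nM HPGD preincubated 15 min at room temperature with compound in 50 mM Tris-HCl pH 8, 0.01% Tween 20. Started with 1 mM NAD+ and 30 uM prostaglandin E2; NADH fluorescence (360/450 nm) read 5 times over 30-s intervals, last minus first.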
# On the % scale 0 is the no-effect control and ±100 the full control effect; potency means the concentration at half of the fitted maximal effect.
# Sequence of 15-hydroxyprostaglandin dehydrogenase [NAD(+)] (Homo sapiens) (P15428 whole entry, looked up): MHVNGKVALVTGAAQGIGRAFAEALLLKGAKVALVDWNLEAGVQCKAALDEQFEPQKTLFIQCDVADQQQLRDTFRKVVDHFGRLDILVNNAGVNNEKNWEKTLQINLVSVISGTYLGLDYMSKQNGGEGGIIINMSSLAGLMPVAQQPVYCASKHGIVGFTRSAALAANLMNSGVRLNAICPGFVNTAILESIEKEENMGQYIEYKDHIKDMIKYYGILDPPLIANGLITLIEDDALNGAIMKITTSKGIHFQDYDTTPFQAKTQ
Structure (SMILES),"activity change, negative = inhibition [%]",Potency
O=C(N/N=C\c1ccc(Br)cc1)c1ccc(Cn2cccn2)o1,-5.99,
Cc1ccc(-n2[nH]c(C)c(/C=N/NC(=O)c3cccc([N+](=O)[O-])c3)c2=O)cc1C,-25.4,
CC(Sc1nnc2c(n1)C1CCC2(C)C1(C)C)C(=O)Nc1ccccc1 (stereo not given),-10.3,
Cc1ccc(Nc2nnc(SCC(=O)c3cc4ccccc4o3)s2)cc1C,-14.9,
Cc1ccc(S(=O)(=O)c2ccc(Cl)cc2)cc1S(=O)(=O)NC(C(=O)O)C(C)C (stereo not given),-5.59,
O=C(O)c1cccc(S(=O)(=O)Nc2ccc(O)cc2Sc2nc3ccccc3s2)c1,,10 µM (active)
O=C(c1cccs1)n1nc(NCc2ccccc2)nc1NCc1ccccc1,-18.3,
CC(NC(=O)CCC(=O)N1CCN(S(=O)(=O)c2ccc(Cl)cc2)CC1)c1ccccc1 (stereo not given),-5.29,
CCC(C)NC(=O)CCCc1ccccc1 (stereo not given),-18.7,
CC(C)CC(=O)NC(=S)Nc1cc(C(=O)O)ccc1Cl,-13.5,
COc1ccccc1-n1c(C)nc2cc(C(=O)NCc3ccc4c(c3)OCO4)ccc21,-21.3,
CCC(CC)c1nnc(NC(=O)/C=C/c2ccco2)s1,-29.6,
COCCNC(=S)N/N=C/c1c(C)[nH]c2ccccc12,-19.3,
CC(C)CNC(=O)c1cc(-c2ccc(Br)cc2)on1,-23.1,
C=CCN1c2ccccc2[C@]23C[C@@H](C(=O)OC)N(S(=O)(=O)c4ccc([N+](=O)[O-])cc4)C2=NC(C(=O)OC)=C(C(=O)OC)[C@H]13,-18.4,
CCOC(=O)NC(=O)C(=CNc1cccc(OC)c1)C(=O)NC(=O)OCC,-21.8,
COc1cc(OC)c(-n2cc(-c3ccc(Cl)cc3)[nH]c2=O)cc1Cl,,7.08 µM (active)
COc1ccc2c(c1)CCc1c(C(=O)N3CCc4ccccc4C3)noc1-2,,17.8 µM (active)
Fc1cc(F)c2nc(N3CCOCC3)sc2c1,-12.5,
COc1ccc(C2NC(=S)NC3=C2CCc2ccccc23)cc1OC (stereo not given),-17.9,

Structure (SMILES),"activity change, negative = inhibition [%]",Potency
C=CCn1c(CC(=O)Nc2cccc(OC)c2)nnc1SCC(=O)NC1CCCCC1,-4.23,
O=C(O)C1CC=CCC1C(=O)Nc1ccccc1C(=O)N1CCN(c2ccccc2)CC1 (stereo not given),-1.15,
O=C(O)c1cccc(N=NN2CCCCCC2)c1,-9.76,
CN(C)S(=O)(=O)c1cccc(NC(=S)N/N=C/C(=O)c2ccccc2)c1,-16,
Cc1nn(Cc2ccccc2)c(C)c1C(=O)NCCN1C(=O)S/C(=C\c2ccc(F)cc2)C1=O,-19.6,
O=S(=O)(Nc1ccc(Oc2ncccn2)c(Cl)c1)c1ccc(F)cc1,,35.5 µM (active)
CCCn1c(C(O)c2ccc(OCC)cc2)nc2ccccc21 (stereo not given),-9.25,
CC(CNC(=O)c1ccc(Br)o1)NC(=O)c1ccc(Br)o1 (stereo not given),-8.51,
COc1ccc(-c2[nH]ncc2/C=N/NC(=O)c2cc(Br)ccc2O)c(OC)c1,-16.3,
CS(=O)(=O)Nc1ccc(C(=O)N2CCCC2)cc1,,20 µM (active)
c1ccc(CSc2nnc(-c3ccco3)n2Cc2ccccc2)cc1,-25.4,
CCOc1ccc(/C=N/NC(=O)C(C)Sc2ccccn2)cc1OCC (stereo not given),-18.1,
O=C(NCc1cccs1)C(=O)NCC1OCCCN1S(=O)(=O)c1ccc(F)cc1 (stereo not given),-5.48,
Cc1ccc2[nH]c(=O)c(CC=C(Cl)Cl)c(C)c2c1,-6.58,
COc1ccc(NS(=O)(=O)c2ccc(NC(=O)C(C)(C(F)(F)F)C(F)(F)F)cc2)nn1,-19.1,
C=C(C(C)=O)C(O)c1ccc([N+](=O)[O-])cc1 (stereo not given),-15.8,
CNS(=O)(=O)c1ccc(N2CCCC2=O)c([N+](=O)[O-])c1,-12.5,
O=C(NCc1ccco1)c1cc2sccc2n1Cc1ccc(F)cc1,,17.8 µM (active)
CCN1C(=O)/C(=C2/Sc3ccccc3N2CCCS(=O)(=O)O)SC1=S,,20 µM (active)
Cc1nn(-c2ccccc2)c2sc(C(=O)N(Cc3ccco3)C(C)C(=O)NC(C)(C)C)cc12 (stereo not given),-12.4,

Structure (SMILES),"activity change, negative = inhibition [%]",Potency
Cn1cccc1/C=C1\SC(=S)N(NC(=O)c2ccc(Cl)cc2)C1=O,-8.93,
Cc1cccc(N2CCN(C(=O)c3ccccc3NC(=O)C3CCCCC3C(=O)O)CC2)c1 (stereo not given),-8.91,
O=C(c1ccc(Cl)c(Cl)c1)N1CCCC1,,20 µM (active)
CC(=O)c1c(N2CCN(c3ccc(F)cc3)CC2)nc(=S)n(-c2ccccc2)c1C,-7.92,
CCc1ccccc1NC(=O)CN(C)C(=O)COc1ccc(C)nc1[N+](=O)[O-],-2.83,
CCC(=O)/C=C1\Sc2ccccc2N1CC,-16.1,
COc1ccccc1-n1cnc2cc(C(=O)NCC3CCCO3)ccc21 (stereo not given),,12.6 µM (active)
COc1ccc(-c2csc(NC(=O)COC(=O)c3ccc(Br)o3)n2)cc1,-1.93,
COc1ccc(C(=O)Nc2nc(-c3ccc(OC)cc3)c(-c3ccc([N+](=O)[O-])cc3)s2)cc1,-12.2,
COc1ccccc1OCCC(=O)OCC(=O)NCc1ccccc1,-9.44,
O=C(Cc1ccccc1)NNS(=O)(=O)c1ccc([N+](=O)[O-])cc1,-13.6,
Cc1ccc(-c2c(C)n([O-])c3c([n+]2=O)CCC3)cc1,-24.7,
CCC(=O)Nc1sc(C(=O)N2CCCCC2)c(C)c1C#N,,4.47 µM (active)
CCOC(=O)CNC(=O)/C=C/c1c(Cl)cccc1Cl,-4.86,
CCCCS(=O)(=O)N1C2=NC(C(=O)OC)=C(C(=O)OC)[C@@H]3N(Cc4ccccc4)c4ccccc4[C@]23C[C@H]1C(=O)OC,-6.02,
O=C(NCCc1ccccc1)c1ccc(NC2=NC3CS(=O)(=O)CC3S2)cc1 (stereo not given),-15.7,
O=C(c1ccc2c(c1)OCO2)N1CCOCC1,,14.1 µM (active)
CCOC(=O)C1=C(C)Nc2sc(C(=O)c3ccc(Br)cc3)c(N)c2C1c1ccc(C(=O)OC)cc1 (stereo not given),-7.23,
COc1ccc(OC(C)C(=O)NCCc2nc3ccccc3[nH]2)cc1 (stereo not given),-0.239,
O=C(Nc1ccc(Cl)cc1)c1ccsn1,-18.4,
